Screening data deposited in PubChem by Sanford-Burnham Center for Chemical Genomics.
Shown are actives, neighbours in structure and some others; about 31% of the full set was active somewhere.
CYP2C19 activ: cytochrome P450 2C19 (human) activation; activation factor at 5 µM; recombinant CYP2C19, luciferin-H EGE luminescence; active compounds read high; 0 = fully inhibited enzyme, 1 = untreated enzyme; 96,000 tested, under 10 active; AID 1025; P33261;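 active means activation factor of at least 2 at 5 µM in the primary screen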;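 further: 0 = wells with 2.5 mM tranylcypromine and 1 = vehicle-only wells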
CYP2C9 activ: activators of human CYP2C9; actives 1.4% (n = 96,000); P11712; recombinant CYP2C9, luciferin-H conversion, luminescence; active compounds read high; factor 1 = untreated enzyme, 0 = blocked; AID 1024; activation factor at 5 µM;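 active means activation factor of 2 or more for CYP2C9 at a 5 µM dose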;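 further: 0 = sulfaphenazole-blocked wells and 1 = vehicle-only wells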
Target sequence (P11712 whole entry, looked up): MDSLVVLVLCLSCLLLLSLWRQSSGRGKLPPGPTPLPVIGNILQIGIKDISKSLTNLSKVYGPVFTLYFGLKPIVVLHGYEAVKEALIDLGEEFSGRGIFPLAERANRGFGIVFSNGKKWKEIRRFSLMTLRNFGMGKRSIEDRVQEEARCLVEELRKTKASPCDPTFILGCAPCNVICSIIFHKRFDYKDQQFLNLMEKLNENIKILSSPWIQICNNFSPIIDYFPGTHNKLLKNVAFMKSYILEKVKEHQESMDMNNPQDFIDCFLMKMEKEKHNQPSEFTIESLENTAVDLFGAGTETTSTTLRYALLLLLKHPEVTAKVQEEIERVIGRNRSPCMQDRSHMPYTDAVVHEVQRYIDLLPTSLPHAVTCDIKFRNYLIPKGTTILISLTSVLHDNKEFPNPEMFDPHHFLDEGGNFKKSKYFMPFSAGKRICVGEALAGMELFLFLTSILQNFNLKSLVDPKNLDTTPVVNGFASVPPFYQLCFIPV
PLAP activator: human PLAP activation. P05187. purified PLAP enzyme, luminescent substrate read-out; active compounds read high. activation fold at 20 µM. actives 1.2% (n = 96,000). AID 696; in the data active means activation fold above about 2
CYP2C9 inhib: blocks human cytochrome P450 2C9; AID 777; inhibition, % at 5 µM; actives 20% (n = 96,000); CYP2C9 Supersomes, luciferin-H conversion, luminescence;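 active means blocking of liver enzyme CYP2C9 beyond about 50% at 5 µM, limit read from the data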
CYP2C19 inhib: human CYP2C19 inhibition; P33261; CYP2C19 Supersomes, luciferin-H EGE luminescence, 30 min; inhibition, % at 5 µM; actives 21% (n = 96,000);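 active means CYP2C19 inhibition above a set limit at 5 µM in the primary screen, cut at about 50% in these data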;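 further: plate controls were negative control wells for no effect and 2.5 mM tranylcypromine positive control for full effect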
An asterisk follows results filed as active.

SMILES	CYP2C19 activ	CYP2C9 activ	PLAP activator	CYP2C9 inhib	CYP2C19 inhib
N#Cc1c(-c2ccccc2)cc(C2CC2)nc1SCC(=O)c1cccs1	0.9	0.6	1	43	14
Cn1c(=O)cc(OCCCC(=O)NC2CCCC2)c2ccccc21	0.9	1.1	1.1	-12	10
Cc1cccc(C)c1NC(=O)C1(N(Cc2ccco2)C(=O)CC2NC(=O)NC2=O)CCCC1 (stereo not drawn)	1	0.9	1.1	5	-1
O=C(c1ccc(S(=O)(=O)Nc2ccc(F)cc2)cc1)N1CCN(C(=O)c2ccco2)CC1	0.6	0.3	1.7	75*	44
Cc1ccc(S(=O)(=O)CNC(=S)c2cccc(C)c2)cc1	0.1	1.9	1	-90	94*
CC(=O)Nc1ccc2c(c1)N(C(=O)CN(C)C)c1ccccc1CC2	1	0.9	1.2	14	-4
COc1cc(OC)cc(-c2nnc(SCC(=O)N3CCCc4ccccc43)o2)c1	0.1	0.8	1.9	20	92*
Cn1nnnc1SCC(=O)Nc1ccc(Oc2ccc(Cl)cc2)cc1	1	1.1	0.9	-12	-4
O=C1c2ccccc2C(=O)N1CCCn1c(=O)oc2ccccc21	0.6	1.1	1.2	-12	39
O=S(=O)(Nc1ccc(Cc2ccncc2)cc1)c1ccc(Br)cc1	0	0	1.1	99*	100*
COc1ccc(OCC(=O)Nc2ccc(N3CCOCC3)c(Cl)c2)cc1	0.5	0.4	0.8	65*	50
Cc1ccc(S(=O)(=O)CC(=O)c2ccc(C)c([N+](=O)[O-])c2)cc1	1.1	2*	1.2	-105	-7
Cc1cc(NC(=O)c2ccc(S(=O)(=O)Nc3ccccc3)cc2)no1	0.8	0.5	1	52*	21
COC(=O)c1cccc(NC(=O)Cn2cnc3ccccc3c2=O)c1	0.3	0	1	98*	75*
O=C(NC(=S)Nc1ccc(N2CCCCC2)cc1)c1cccs1	1	1	1	-3	-4
O=C(Cn1c(O)c(/C=C2\C=Nc3ccc(Br)cc32)sc1=O)N1CCCC1	0.3	0.1	1.5	91*	70*
O=C1CCCN1C(=O)CCC(=O)N1CCCC1=O	1.1	1.1	1	-9	-8
OC(COc1ccc2c(c1)CCC2)CN1CCN(c2ccccc2F)CC1 (stereo not drawn)	0.5	1	1	-2	51*
O=C(CSc1nnnn1C1CCCCC1)NCc1ccccc1	0.4	0.4	1	62*	62*
CC(C)(C)c1cc2cccnc2n1Cc1cccc(Cl)c1	0.5	0.8	0.7	16	48
CC(C)C(=O)Nc1cccc(C(=O)Nc2nnc(C(C)(C)C)s2)c1	1.1	0.8	1	19	-5
Cc1cccc(NC(=S)N(C)C2(c3ccccc3Cl)CCCCC2=O)c1 (stereo not drawn)	0	0.3	0.8	68*	97*
O=C(c1ccc(COc2ccccc2Br)cc1)N1CCCCC1	0.8	1.4	1.9	-41	19
Cc1ccc(S(=O)(=O)NC(CC(=O)N2CCc3ccccc32)c2ccco2)cc1 (stereo not drawn)	0.7	0.6	0.8	40	33
O=C(Nc1ccc2c(c1)OCCO2)c1cccc(S(=O)(=O)N2CCCCC2)c1	0.6	0.4	0.8	63*	41
SMILES	CYP2C19 activ	CYP2C9 activ	PLAP activator	CYP2C9 inhib	CYP2C19 inhib
Fc1ccccc1CSc1nc2ncc(Br)cc2[nH]1	0.1	0.2	1.7	78*	87*
CCOC(=O)NCCc1ccc(OC)cc1	0.2	0.4	0.9	64*	83*
CCn1c(SCC(=O)O)nnc1C1CCCCC1	0.9	0.9	1	9	5
CCOC(=O)C(NC(C)=O)C(OC(C)=O)c1cccc(N(CCO)CCO)c1 (stereo not drawn)	1	1	1.2	0	-2
O=C(COC(=O)c1ccccc1C(=O)N1CCN(c2ccc(F)cc2)CC1)NCc1ccccc1	0.2	0.1	1.6	86*	82*
COc1ccc(S(=O)(=O)Nc2ccccc2OC)cc1C	0	2.9*	1.1	-186	100*
Cc1ccc(S(=O)(=O)Nc2cccc(C(=O)Nc3cc(C)ccn3)c2)cc1	0.7	0.7	0.9	31	28
CCN(CC)c1ccc(-c2nn3c(-c4cccnc4)nnc3s2)cc1	0.7	0.7	1.7	27	28
COc1cccc(C2C(C#N)=C(N)Oc3cc(C)[nH]c(=O)c32)c1OC (stereo not drawn)	1	0.9	1	6	5
